Experimental data reported in PubChem BioAssay (Tox21).
Records with an inconclusive call do not appear. Activity calls are given as the source filed them. Unless noted, the call rests on the fitted dose curve; in most records, active means well fitted curve in the direction sought with a large enough effect in the repeat runs; inconclusive means weak or mixed curves; inactive means no such curve, though single readings can be large; an effect the other way counts as inactive or inconclusive.

What was measured:
[1] = qHTS assay to identify small molecule agonists of the sonic hedgehog signaling (Shh) pathway (AID 1259368; calls by dose curve;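 further: NIH/3T3-derived 3T3Gli1-Luc cells carrying a stable Gli1-driven firefly luciferase reporter; series mostly up to about 92 µM; nearly all actives have a fitted effect of over 15% in size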)
Summary of the method: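 A Gli1 transcriptional response element controlled firefly luciferase in 3T3Gli1-Luc cells. Compounds and a positive control were added 4 hr after plating, and cells were incubated a further 24 hr at 37 C before luminescence detection.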

[2] = qHTS assay to identify small molecule antagonists of the sonic hedgehog signaling (Shh) pathway (AID 1259369; calls by dose curve; further: nearly all actives have a fitted effect of over 45% in size)
Summary of the method: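 For antagonist detection, the reporter line received test compounds together with conditioned medium, incubated 24hr at 37 C, 5% CO2, then luminescence was recorded following 30min room-temperature luciferase reagent incubation.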

[3] = target: Estrogen receptor beta (Homo sapiens) (UniProt Q92731); test: qHTS assay to identify small molecule antagonists of the estrogen receptor beta (ER-beta) signaling pathway (AID 1259378; active means well fitted inhibition curve with a large enough effect in the signal ratio in the repeat runs, not every such curve was filed as active; the % refers to the signal ratio)
Chain of Estrogen receptor beta (Homo sapiens) (Q92731 whole entry, looked up): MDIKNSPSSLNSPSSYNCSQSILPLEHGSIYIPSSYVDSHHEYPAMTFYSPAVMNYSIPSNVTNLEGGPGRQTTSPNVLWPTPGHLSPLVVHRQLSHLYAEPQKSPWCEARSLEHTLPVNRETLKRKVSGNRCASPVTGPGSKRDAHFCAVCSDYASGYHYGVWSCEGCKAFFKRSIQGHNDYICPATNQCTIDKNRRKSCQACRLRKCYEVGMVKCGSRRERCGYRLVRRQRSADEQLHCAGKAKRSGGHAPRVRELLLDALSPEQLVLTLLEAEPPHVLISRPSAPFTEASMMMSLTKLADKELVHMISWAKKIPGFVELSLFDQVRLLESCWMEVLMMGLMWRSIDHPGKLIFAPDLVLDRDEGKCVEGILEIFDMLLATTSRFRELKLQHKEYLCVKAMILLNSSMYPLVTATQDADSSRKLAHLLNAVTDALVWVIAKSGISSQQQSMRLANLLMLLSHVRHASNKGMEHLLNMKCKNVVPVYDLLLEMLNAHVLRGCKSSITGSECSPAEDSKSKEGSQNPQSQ
Summary of the method: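 ER-beta-UAS-bla HEK293T (GripTite) cells in 2% charcoal-stripped FBS medium were preincubated 6 hr at 37C, dosed with compound, then stimulated with 1 nM E2 (final) for 16 hr; beta-lactamase reporter read by B/G FRET fluorescence after 2 hr substrate loading.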

[4] = qHTS assay to identify small molecule agonists of the androgen receptor (AR) signaling pathway in the presence of an antagonist - cell viability counter screen (AID 1259379);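 further: MDA-kb2 human breast cancer cells carrying an MMTV luciferase reporter; series mostly up to about 92 µM; nearly all actives have a fitted effect of over 25% in size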
Summary of the method: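 Seed MDA-kb2 at 3,000 cells/well; incubate 5 hr, 37C, 0% CO2. Add nilutamide to 3.0uM final, then pin compounds at 15 concentrations. Incubate 16 hr. Add CellTiter-Fluor at 15 hr, read fluorescence after 1 hr.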

[5] = qHTS assay to identify small molecule agonists of the estrogen receptor beta (ER-beta) signaling pathway - cell viability counter screen (AID 1259380); further: nearly all actives have a fitted effect of over 30% in size
Summary of the method: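 CellTiter-Glo read, 30 min RT, same wells as bla assay; cells ER-beta-UAS-bla HEK293T; 16 hr compound, 37C; medium 2% charcoal-stripped FBS.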

[6] = qHTS assay to identify small molecule antagonists of the estrogen receptor beta (ER-beta) signaling pathway - cell viability counter screen (AID 1259382); further: series mostly up to about 92 µM; nearly all actives have a fitted effect of over 55% in size
Summary of the method: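 In this multiplexed counter screen, cells were seeded at 2,000 per well in medium with 2% charcoal-stripped FBS and incubated 6 hr before compound and 1nM final E2 were added. Sixteen hours later, ATP-based luminescence reported viability.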

[7] = qHTS assay to identify small molecule agonists of the estrogen receptor alpha (ER-alpha) signaling pathway in the presence of an antagonist - cell viability counter screen (AID 1259386);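 further: series mostly up to about 92 µM; cells exposed to compounds for 22 h at 37 °C before the viability read; nearly all actives have a fitted effect of over 30% in size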
Summary of the method: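 Viability counter screen using VM7Luc4E2 (full-length ER-alpha, four ERE-luciferase). The cells were treated with compounds alongside ICI-182,780 10.0nM for 22hr, and live-cell protease fluorescence was quantified with CellTiter-Fluor.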

[8] = target: Progesterone receptor (Homo sapiens) (UniProt P06401); test: qHTS assay to identify small molecule antagonists of the progesterone receptor (PR) signaling pathway (AID 1346795; active means well fitted inhibition curve with a large enough effect in the signal ratio in the repeat runs, not every such curve was filed as active; the % refers to the signal ratio)
Chain of Progesterone receptor (Homo sapiens) (P06401 whole entry, looked up): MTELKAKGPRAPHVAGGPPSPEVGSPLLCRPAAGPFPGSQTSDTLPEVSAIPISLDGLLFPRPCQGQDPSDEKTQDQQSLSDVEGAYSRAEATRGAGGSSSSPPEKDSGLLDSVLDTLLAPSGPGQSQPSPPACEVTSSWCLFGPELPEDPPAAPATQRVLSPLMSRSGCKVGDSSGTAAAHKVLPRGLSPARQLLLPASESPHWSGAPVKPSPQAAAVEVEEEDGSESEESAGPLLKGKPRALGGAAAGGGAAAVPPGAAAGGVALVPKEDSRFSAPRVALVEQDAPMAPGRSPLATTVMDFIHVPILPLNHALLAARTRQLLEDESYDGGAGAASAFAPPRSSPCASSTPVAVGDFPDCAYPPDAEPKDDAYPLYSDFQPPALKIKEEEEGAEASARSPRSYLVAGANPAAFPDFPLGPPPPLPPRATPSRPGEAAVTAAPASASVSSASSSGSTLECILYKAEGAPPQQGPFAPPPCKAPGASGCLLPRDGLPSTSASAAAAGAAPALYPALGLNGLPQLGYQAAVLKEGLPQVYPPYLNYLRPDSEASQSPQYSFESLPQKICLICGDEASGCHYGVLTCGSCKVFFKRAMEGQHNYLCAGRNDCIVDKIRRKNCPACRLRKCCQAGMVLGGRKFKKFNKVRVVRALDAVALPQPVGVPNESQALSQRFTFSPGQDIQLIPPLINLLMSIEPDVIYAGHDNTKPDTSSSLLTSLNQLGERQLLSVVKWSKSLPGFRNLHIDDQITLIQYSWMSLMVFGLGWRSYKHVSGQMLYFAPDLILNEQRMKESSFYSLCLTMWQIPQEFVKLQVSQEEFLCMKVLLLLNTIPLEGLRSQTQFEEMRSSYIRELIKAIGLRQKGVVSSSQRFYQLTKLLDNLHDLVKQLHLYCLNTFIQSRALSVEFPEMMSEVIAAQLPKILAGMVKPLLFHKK
Summary of the method: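 PR-UAS-bla HEK293T cells with beta-lactamase reporter under UAS control, in 2% charcoal-stripped FBS, treated with compounds plus 1 nM promegestone (R5020, final) for 16 hr at 37C. Read-out: FRET beta-lactamase substrate fluorescence after 2 hr at room temperature.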

[9] = qHTS assay to identify small molecule antagonists of the progesterone receptor (PR) signaling pathway - cell viability counter screen (AID 1346798); further: series mostly up to about 92 µM; nearly all actives have a fitted effect of over 50% in size
Summary of the method: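 PR-UAS-bla HEK293T cells, 3,000/well in 2% charcoal-stripped FBS medium, dosed with compounds plus R5020 agonist and incubated 16 h at 37C. Viability then measured in the same wells by CellTiter-Glo luminescence after 30 min at RT.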

[10] = qHTS assay to identify small molecule agonists of the progesterone receptor (PR) signaling pathway - cell viability counter screen (AID 1346799; calls by dose curve; further: nearly all actives have a fitted effect of over 45% in size)
Summary of the method: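 Counter screen in the PR-UAS-bla HEK293T wells (2% charcoal-stripped FBS, 16 h compound exposure at 37 C) after the bla read. CellTiter-Glo added, 30 min at room temperature, luminescence read as cell viability.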

[11] = qHTS assay to identify small molecule antagonists of the TGF-beta/Smad signaling pathway - cell viability counter screen (AID 1346824); further: nearly all actives have a fitted effect of over 50% in size
Summary of the method: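 SBE-bla HEK 293T cells were plated overnight at 37 C, then given compounds in DMSO plus TGF-beta1 (added as 0.25 ng/mL solution) for 5 hr. After the bla read, CellTiter-Glo was added to the same wells and luminescence read after 30 min at room temperature.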

[12] = qHTS assay to identify small molecule agonists of the TGF-beta/Smad signaling pathway - cell viability counter screen (AID 1346829); further: top concentration of the series differs between compounds; nearly all actives have a fitted effect of over 45% in size
Summary of the method: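 In parallel with the Smad reporter read, viability of HEK 293T cells stably carrying SBE-bla is quantified by ATP luminescence following 5 hr compound treatment.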

[13] = qHTS assay to identify small molecule agonists of the TGF-beta/Smad signaling pathway (AID 1346859; active means well fitted activation curve with a large enough effect in the signal ratio in the repeat runs, not every such curve was filed as active; the % refers to the signal ratio; further: series mostly up to about 77 µM)
Summary of the method: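 SBE-bla HEK293T cells plated overnight, then compound exposure for 5 h at 37 C. Beta-lactamase reporter read with LiveBLAzer B/G FRET substrate after 2 h at room temperature, fluorescence at 405 nm excitation, 460/530 nm emission.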

[14] = target: Thyrotropin-releasing hormone receptor (Homo sapiens) (UniProt P34981); test: qHTS assay to identify small molecule antagonists of the thyrotropin-releasing hormone receptor (TRHR) signaling pathway (AID 1346877; active means well fitted inhibition curve with a large enough effect in the repeat runs, not every such curve was filed as active; further: series mostly up to about 51 µM)
Chain of Thyrotropin-releasing hormone receptor (Homo sapiens) (P34981 whole entry, looked up): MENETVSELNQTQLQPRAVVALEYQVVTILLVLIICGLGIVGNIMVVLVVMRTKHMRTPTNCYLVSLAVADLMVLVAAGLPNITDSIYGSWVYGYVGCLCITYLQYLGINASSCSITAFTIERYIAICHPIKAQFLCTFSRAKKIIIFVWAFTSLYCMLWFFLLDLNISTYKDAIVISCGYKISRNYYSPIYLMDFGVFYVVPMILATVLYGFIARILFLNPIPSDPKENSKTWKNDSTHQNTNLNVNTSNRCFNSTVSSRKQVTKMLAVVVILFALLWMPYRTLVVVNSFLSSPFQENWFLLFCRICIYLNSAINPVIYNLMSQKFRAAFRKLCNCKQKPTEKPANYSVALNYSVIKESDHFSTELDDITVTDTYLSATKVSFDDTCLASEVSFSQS
Summary of the method: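 Following an 18 h incubation at 37 °C and a 2 h calcium dye load, TRHR-HEK293 cells were exposed to compound (5 min, room temperature) and challenged with TRH, 1 nM final.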

[15] = target: Androgen receptor (Homo sapiens) (UniProt P10275); test: qHTS assay to identify small molecule agonists of the androgen receptor (AR) signaling pathway in the presence of an antagonist (AID 1259381; calls by dose curve; further: nearly all actives have a fitted effect of over 15% in size)
Chain of Androgen receptor (Homo sapiens) (P10275 whole entry, looked up): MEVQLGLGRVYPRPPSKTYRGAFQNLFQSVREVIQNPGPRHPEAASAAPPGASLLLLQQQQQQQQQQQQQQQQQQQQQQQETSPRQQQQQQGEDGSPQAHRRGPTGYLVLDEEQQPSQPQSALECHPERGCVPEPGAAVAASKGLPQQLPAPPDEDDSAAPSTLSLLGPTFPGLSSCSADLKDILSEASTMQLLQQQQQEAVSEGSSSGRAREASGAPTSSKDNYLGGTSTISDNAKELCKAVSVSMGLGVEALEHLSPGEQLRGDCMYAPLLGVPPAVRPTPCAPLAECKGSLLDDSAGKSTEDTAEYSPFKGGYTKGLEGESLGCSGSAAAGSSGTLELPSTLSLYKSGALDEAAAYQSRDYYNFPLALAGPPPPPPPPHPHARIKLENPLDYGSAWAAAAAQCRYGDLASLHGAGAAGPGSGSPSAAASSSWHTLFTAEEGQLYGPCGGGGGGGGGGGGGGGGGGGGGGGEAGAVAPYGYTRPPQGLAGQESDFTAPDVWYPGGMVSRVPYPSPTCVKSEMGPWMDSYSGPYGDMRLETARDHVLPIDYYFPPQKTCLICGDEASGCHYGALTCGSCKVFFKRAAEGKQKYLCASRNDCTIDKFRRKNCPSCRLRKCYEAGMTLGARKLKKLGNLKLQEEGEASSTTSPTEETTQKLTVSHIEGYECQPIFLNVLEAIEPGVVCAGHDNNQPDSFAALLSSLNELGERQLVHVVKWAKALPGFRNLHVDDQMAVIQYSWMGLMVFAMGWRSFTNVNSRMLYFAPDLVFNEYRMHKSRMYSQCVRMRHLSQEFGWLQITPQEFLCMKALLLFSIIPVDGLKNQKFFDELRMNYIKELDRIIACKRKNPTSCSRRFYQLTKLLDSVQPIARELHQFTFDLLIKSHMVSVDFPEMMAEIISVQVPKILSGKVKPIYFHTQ
Summary of the method: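 Test compounds at 15 concentrations were incubated for 16hr with MDA-kb2 reporter cells in presence of 3.0uM nilutamide (final). Signal: ONE-Glo luciferase luminescence.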

[16] = target: Estrogen receptor (Homo sapiens) (UniProt P03372); test: qHTS assay to identify small molecule agonists of the estrogen receptor alpha (ER-alpha) signaling pathway in the presence of an antagonist (AID 1259383; calls by dose curve; further: top concentration of the series differs between compounds; nearly all actives have a fitted effect of over 15% in size)
Chain of Estrogen receptor (Homo sapiens) (P03372 whole entry, looked up): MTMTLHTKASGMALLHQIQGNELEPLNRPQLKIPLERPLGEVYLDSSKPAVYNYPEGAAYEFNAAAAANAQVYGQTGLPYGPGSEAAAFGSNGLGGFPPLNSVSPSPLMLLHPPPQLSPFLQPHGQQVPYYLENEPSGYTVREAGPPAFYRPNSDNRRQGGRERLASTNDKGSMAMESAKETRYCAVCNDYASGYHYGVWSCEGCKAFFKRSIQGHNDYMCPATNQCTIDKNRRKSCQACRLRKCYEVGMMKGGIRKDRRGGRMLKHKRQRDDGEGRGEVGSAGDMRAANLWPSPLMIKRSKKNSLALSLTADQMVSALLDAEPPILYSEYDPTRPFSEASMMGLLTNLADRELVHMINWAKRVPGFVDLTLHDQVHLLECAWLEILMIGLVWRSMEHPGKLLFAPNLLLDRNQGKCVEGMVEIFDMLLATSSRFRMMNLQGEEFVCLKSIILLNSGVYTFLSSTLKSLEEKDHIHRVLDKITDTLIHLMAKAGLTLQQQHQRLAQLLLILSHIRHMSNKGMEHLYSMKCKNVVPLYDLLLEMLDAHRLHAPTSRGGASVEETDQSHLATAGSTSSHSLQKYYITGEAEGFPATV
Summary of the method: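 Stably transfected VM7Luc4E2 reporter cells, kept 5 days in charcoal-stripped serum, received ICI-182,780 at 10.0nM final before compound addition. Following 22hr incubation at 37C and 5% CO2, luciferase signal was read by luminescence.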

[17] = qHTS assay to identify small molecule agonists or antagonists of the thyroid stimulating hormone receptor (TSHR) signaling pathway - wild type cell line counter screen (AID 1259384; calls by dose curve)
Summary of the method: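 Wild-type HEK293 cells were plated 18 h at 37 C/5% CO2, pin-dosed with compound plus Ro20-1724 medium, held 30 min at room temperature, then given cAMP-d2 and anti-cAMP-cryptate; fluorescence was read after 1 h. Fifteen concentrations, triplicate.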

[18] = target: Thyrotropin receptor (Homo sapiens) (UniProt P16473); test: qHTS assay to identify small molecule antagonists of the thyroid stimulating hormone receptor (TSHR) signaling pathway (AID 1259385; calls by dose curve; further: nearly all actives have a fitted effect of over 20% in size)
Chain of Thyrotropin receptor (Homo sapiens) (P16473 whole entry, looked up): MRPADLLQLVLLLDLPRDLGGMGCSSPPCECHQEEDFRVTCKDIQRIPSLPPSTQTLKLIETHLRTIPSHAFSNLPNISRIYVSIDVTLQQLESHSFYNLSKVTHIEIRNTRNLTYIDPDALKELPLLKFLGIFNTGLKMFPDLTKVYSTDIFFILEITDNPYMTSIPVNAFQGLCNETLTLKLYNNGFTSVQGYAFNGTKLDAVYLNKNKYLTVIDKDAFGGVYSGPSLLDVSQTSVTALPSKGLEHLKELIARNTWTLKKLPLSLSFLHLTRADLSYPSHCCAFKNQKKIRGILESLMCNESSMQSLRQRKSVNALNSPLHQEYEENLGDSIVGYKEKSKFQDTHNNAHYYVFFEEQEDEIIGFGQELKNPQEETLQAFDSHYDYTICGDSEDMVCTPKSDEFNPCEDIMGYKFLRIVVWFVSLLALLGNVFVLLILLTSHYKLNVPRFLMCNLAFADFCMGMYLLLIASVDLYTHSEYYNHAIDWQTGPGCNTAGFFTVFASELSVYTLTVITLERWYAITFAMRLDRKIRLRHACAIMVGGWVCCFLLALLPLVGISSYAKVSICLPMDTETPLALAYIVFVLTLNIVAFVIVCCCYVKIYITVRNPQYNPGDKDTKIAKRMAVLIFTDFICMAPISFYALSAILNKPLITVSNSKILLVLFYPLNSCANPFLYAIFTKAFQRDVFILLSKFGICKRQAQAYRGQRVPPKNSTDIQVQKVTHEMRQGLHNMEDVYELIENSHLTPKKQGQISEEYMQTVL
Summary of the method: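 TSHR-HEK293 cells were plated and held 18 h at 37C/5% CO2, then given compound plus Ro20-1724 and stimulated with TSH at 1.5 ng/mL final. After 30 min at room temperature, cAMP was detected with cAMP-d2/anti-cAMP-cryptate (1 h) by fluorescence.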

[19] = target: Progesterone receptor (Homo sapiens) (UniProt P06401); test: qHTS assay to identify small molecule agonists of the progesterone receptor (PR) signaling pathway (AID 1346784; calls by dose curve; further: nearly all actives have a fitted effect of over 30% in size)
Summary of the method: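 PR-UAS-bla HEK 293T cells (beta-lactamase reporter under UAS) in 2% charcoal-stripped FBS, dosed with 23 nL compound after 6 hr, incubated 16hr at 37C. LiveBLAzer B/G FRET substrate added, fluorescence read after 2 hours.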

[20] = target: Estrogen receptor beta (Homo sapiens) (UniProt Q92731); test: qHTS assay to identify small molecule agonists of the estrogen receptor beta (ER-beta) signaling pathway (AID 1259377; active means well fitted activation curve with a large enough effect in the signal ratio in the repeat runs, not every such curve was filed as active; the % refers to the signal ratio)
Summary of the method: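 ER-beta-UAS-bla HEK293T cells in medium with 2% charcoal-stripped FBS were exposed to compounds for 16 h at 37C. Beta-lactamase reporter activity was read as fluorescence after 2 h with LiveBLAzer B/G FRET substrate at room temperature.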
On the % scale 0 is the no-effect control and ±100 the full control effect.

OC1OC[C@@H](O)[C@H](O)[C@H]1O (stereo not given in full)
inactive: Potency [1] | Potency [2] | Potency [3] | Potency [4] | Potency [5] | Potency [6] | outcome [7] | Potency [8] | Potency [9] | Potency [10] | outcome [11] | outcome [12] | outcome [13] | outcome [14]

O=C(CCOCCOCCOCCOCCC(=O)Nc1c(I)cc(I)c(C(=O)O)c1I)Nc1c(I)cc(I)c(C(=O)O)c1I
inactive: Potency [1] | Potency [2] | Potency [3] | Potency [4] | Potency [5] | Potency [15] | Potency [6] | Potency [16] | outcome [17] | Potency [18] | outcome [7] | Potency [19] | Potency [8] | Potency [9] | Potency [10] | outcome [11] | outcome [12] | outcome [13]

CC(C)[C@H](N)C(=O)OCCOCn1cnc2c(=O)[nH]c(N)nc21
inactive: Potency [1] | Potency [2] | outcome [20] | Potency [4] | Potency [5] | Potency [6] | Potency [16] | outcome [17] | Potency [18] | outcome [7] | Potency [19] | Potency [8] | Potency [9] | Potency [10] | outcome [12] | outcome [13] | outcome [14]

CC(C)[N+](C)(C)CC(O)COc1cccc2ccccc12 (stereo not given)
inactive: Potency [1] | Potency [2] | Potency [3] | Potency [4] | Potency [5] | Potency [6] | Potency [16] | Potency [18] | outcome [7] | Potency [8] | Potency [10] | outcome [11] | outcome [12] | outcome [13] | outcome [14]

Nc1cc(C(Cl)=C(Cl)Cl)c(S(N)(=O)=O)cc1S(N)(=O)=O
inactive: Potency [1] | Potency [2] | outcome [20] | Potency [4] | Potency [6] | Potency [16] | outcome [17] | Potency [18] | outcome [7] | Potency [19] | Potency [8] | Potency [9] | Potency [10] | outcome [11] | outcome [12] | outcome [13] | outcome [14]

OC/C=C/c1ccccc1
inactive: Potency [1] | Potency [2] | Potency [3] | Potency [4] | Potency [5] | Potency [6] | outcome [7] | Potency [19] | Potency [8] | Potency [9] | Potency [10] | outcome [12] | outcome [13]

Cn1ccc2cc3c(cc21)CCN3C(=O)Nc1cccnc1
inactive: activity change [1] 11% [at 18.9 µM, hits give high values] | activity change, negative = inhibition [2] 1.03% [at 19 µM] | activation [20] -2.3% [at 19 µM] | activity change, negative = cytotoxicity [4] 2.26% [at 19 µM] | activity change, negative = cytotoxicity [6] -14.8% [at 19 µM] | activation [16] 12% [at 19 µM] | activity change, negative = cytotoxicity [7] -5.2% [at 19 µM] | activation [19] 1.39% [at 19 µM] | activity change, negative = inhibition [8] -0.261% [at 18.9 µM] | activity change, negative = cytotoxicity [9] -18% [at 18.9 µM] | activity change, negative = cytotoxicity [10] 0.965% [at 19 µM] | viability change, negative = cytotoxic [11] 10.7% [at 15.8 µM] | activity change, negative = cytotoxicity [12] -1.62% [at 15.8 µM] | activation [13] 2.76% [at 15.8 µM] | activity, negative = inhibition [14] -16.1% [at 10.5 µM]

CC(C)(O)Cc1ccccc1
inactive: Potency [1] | Potency [2] | Potency [3] | Potency [4] | Potency [5] | Potency [6] | Potency [16] | outcome [17] | Potency [18] | outcome [7] | Potency [19] | Potency [8] | Potency [9] | outcome [12] | outcome [13] | outcome [14]
